# Experimental data published in the supplement of paper PMC12632987.
# Whole data set: some 1,800 sequences, median “median log2 fold change of GCK-ALFA target abundance (FLAG IP / Myc IP barcode read proportion)” near 0.14, cut for the lowest 2% near -0.84. Only a selection was taken, and the lowest values are over-represented in it overall.
# T1: TRAF2, Q12933
# T1 chain: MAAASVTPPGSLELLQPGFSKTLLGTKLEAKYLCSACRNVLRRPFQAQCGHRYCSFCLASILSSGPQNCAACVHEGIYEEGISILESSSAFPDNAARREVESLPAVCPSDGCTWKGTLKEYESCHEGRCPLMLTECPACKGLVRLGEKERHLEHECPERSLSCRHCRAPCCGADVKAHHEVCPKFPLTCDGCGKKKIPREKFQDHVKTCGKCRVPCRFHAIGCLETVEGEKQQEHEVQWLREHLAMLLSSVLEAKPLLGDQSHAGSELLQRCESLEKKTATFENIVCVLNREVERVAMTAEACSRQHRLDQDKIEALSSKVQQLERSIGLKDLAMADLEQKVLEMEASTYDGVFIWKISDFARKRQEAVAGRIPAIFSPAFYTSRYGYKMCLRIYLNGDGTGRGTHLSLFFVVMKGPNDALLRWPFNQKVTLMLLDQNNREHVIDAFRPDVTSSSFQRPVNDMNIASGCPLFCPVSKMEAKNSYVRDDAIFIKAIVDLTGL
# B1: traf2_out_11_155_685 (protein)
# chain: EEKQKINNELVDKISEIADKAKAEARAIAAATAAAHPEAAAALAATLEASAGFGLSSFLGRLAATFRALGLADAAAQVEALRAQAQKEMNAAVKEAEEKL
# B2: traf2_out_11_169_804 (protein)
# chain: EEAEKNREINDFALELNDEAVARLEEAALALAREAGLDPEEVRAIFEAHKGKSLSAVAAALIRHFRERGAEAAAEAVLALYEELKEEINKKMTEKIKELE
# B3: traf2_out_18_3_1946 (protein)
# chain: SEEERKKYSEKLDEVFDDTGAEILARARALVAEDPRFQPALDAIEAIAARGPRPATMANTLIDALRALGYEEEAAAVEEYYSEKAKEASELIKKYEEAIK
# B4: traf2_out_17_178_1710 (protein)
# chain: SKAEARATISAATDRMIDLAEAAAAELLAIAEAEGDLSPEELAELRRARRLGSARTTLALMRRAIPKLKSAERVQALLDRFEAEYAALAKEIAAALEKYE
# B5: traf2_out_17_178_1731 (protein)
# chain: SREEILKKISEKADELLDTNKEAMDELRKIAEKEGVLTPELREKLDAVHRNANLYALEEVFDEVIEKTKSKEEVEKLKEETSKKMRELNKEIQALVEELE
# B6: traf2_out_6_156_2382 (protein)
# chain: DIEKILEEAKKKIEELIKKLSKAPESKKIRYINEIAGTVYRALQKLRDLGASLEELKEFTEEIKKFVEEQLEKYGLDESTKNLILSSINAVGEVALREAA
# B7: traf2_out_20_3_2262 (protein)
# chain: DELRAKAEAALAEAEALLAELAPRLPAADAARLQELLDAAKAAFATDLRDALVYLSELRRLALALAEEARAAGDAALAAALEALADAVGRAANYVYKIIE
# B8: traf2_out_20_38_2006 (protein)
# chain: SEEEEEEKRLQKIIDAANEELDRWEKEIEELRAEGKSVEEIAEIAKKRIREMLTAAGLEEEAEELIAQVDTVLDSPDAERAIARILARAAALVTQKKLQE
# B9: traf2_out_20_38_2004 (protein)
# chain: SEEEEEEKRLEKIIQAANDALDAWEARFAALKAEGKSVEEIAEIAKEEIRRLLTAAGLEEEAEELVAQVDLVLDSPDAERLIARILARAAALVTQKKLQE
# B10: traf2_out_11_131_660 (protein)
# chain: MDAVATARSAAERVDALLALAETLSPEERHRLALHALDTIEAVAEYLTSHVSTMTKEEVKEAARILREARDRVLALDPRVAPEAAEVEEAIKKLLEAAEE
# B11: traf2_out_12_161_940 (protein)
# chain: SSEHFQELSDVANKAFDKAQEIVDRVAEVSPALRPTFLAVARSLTLPVEEARAILDAAIAAHEAELTPEQLAEVRALGDELLAIQKEAQEEIKKIQEKYR
# B12: traf2_out_3_89_2294 (protein)
# chain: SMEQEKKLEEMRKRMEAYLRGFERSARWVARQMVADGMSLDTIRGVLEAARTALLEVLRESAEEAGLSPEQIEELVEEARERLERIVEEVVEEARREREA
# B13: traf2_out_16_171_1431 (protein)
# chain: SAEEKEKALKEEIDKERDDIIERMETAVEVTPLISKETGLTVEQIAKGFRSTMDDRIEALKKKYEEAAKTASEEVKKYMKERLEEIEKAKEEALKKILEI
# B14: traf2_out_13_95_1115 (protein)
# chain: SKELAEKIMEISDKALDQANALLDALEAKIKASGKLAPEVAAALAAAKKSTISTAIHTLKELAKKYPEFKADFEATIAQLEQIRRDAGREVAKLIKEEKE
# B15: traf2_out_16_104_1404 (protein)
# chain: AEAKQAEFDAIIAELEAIADKLQKIANKLYKLYLKADPETKVKLSDALVKASEARRAALEAAERAREARETGGDLAEARAALAKAKEEAAKVEKEVKELE
# B16: traf2_out_17_162_1515 (protein)
# chain: SALEEELAKLEKELKKIEKELKELKEKLKDLDKMSKEELTDLLVEASEARRRALELAERLEELKPEIGEERAGKLIAEARKLAEELQKIANKIYKKLEEK
# B17: traf2_out_14_149_1232 (protein)
# chain: SAEQEKLRAAAEINAEIAAALDEVLALLDAGKVEEAKALLRATIAELRARGAAHGITVSGLFVLEEILALLDTDVEAAKAAAAAARARARNAAEAFREMA
# B18: traf2_out_20_3_2202 (protein)
# chain: EELEKKLEEELEKAEELLKKAKELADPETAKKLDELIKRLKESRELSYEDRLVELSEIRREVLLLAQQAKAEGNEELAKVLEEAAEAINRAKNLVYKIIE
# B19: traf2_out_13_95_1184 (protein)
# chain: SEETKKKINEIADDMLEKVEKILTELAEKVKDDPEVKKAVEEIKKTAVTKGIHTAIGELKELAKKYPEYKELINEAIEKIEEIRREAGKKVAEILKEEEE
# Molecular target: T1, TRAF2, Q12933
# Assay: median log2 fold change of GCK-ALFA target abundance (FLAG IP / Myc IP barcode read proportion) (log2 ratio); each designed protein is fused to an ALFA-tag nanobody in HEK293 cells to bring the named protein to FLAG-tagged glucokinase (GCK); Myc marks an untargeted standard; higher = target protein stabilised (more abundant)
# Details: target protein: 3xFLAG-MCP-GCK-ALFA reporter; HEK293 landing pad (RPLP)
# Protocol: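 LABEL-seq trans screen in HEK293 landing-pad cells. Each de novo designed 100-aa effector handle, binding the indicated effector (E3 ligase, DUB or autophagy protein), is fused to a constant NbALFA target handle and induced with 2 ug/mL doxycycline. A FLAG-MCP-GCK-ALFA target and a Myc-MCP standard reporter were transfected, and after 48 h circRNA barcodes were recovered by anti-FLAG and anti-Myc IP and sequenced. The value is the median across barcodes (at least 3 per design) of log2(FLAG/Myc read-proportion ratio), with the two transfection replicates pooled. Negative values mean degradation and positive values mean stabilisation of the target.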
row,Binder,median log2 fold change
1,B1,0.177
2,B2,0.243
3,B3,0.267
4,B4,-0.136
5,B5,0.639
6,B6,0.0808
7,B7,0.219
8,B8,-0.29
9,B9,-1.04
10,B10,0.0927
11,B11,-1.56
12,B12,-0.433
13,B13,0.175
14,B14,-0.178
15,B15,0.341
16,B16,0.222
17,B17,0.339
18,B18,-0.0195
19,B19,-0.726
